# Results: PubChem BioAssay AID504339 (National Center for Advancing Translational Sciences (NCATS), 2011)
# Out of some 390,000 compounds screened, about 17,000 (4.4%) were called active. About 8% were inconclusive and are not listed. The list comes from a sample in which actives are over-represented; it also holds similar structures and randomly drawn compounds. Where a call stands in place of a potency, no number is given. Values without a mark were called inactive. The call rests on the fitted dose curve; in most records, active means well fitted inhibition curve with a large enough effect; inconclusive means small, poorly fitted or top-dose-only effect; inactive means no such curve, though single readings can be large or run the other way.
# Biological target: Lysine-specific demethylase 4A (Homo sapiens) (UniProt O75164)
# Assay: qHTS Assay for Inhibitors of JMJD2A-Tudor Domain; further: nearly all actives have a fitted effect of over 50% in size
# Details: AlphaScreen JMJD2A-Tudor / H3K4me3 peptide binding; series mostly up to 114 µM
# Description: JMJD2A is a jumonji-domain-containing lysine demethylase that uses Fe(II) together with 2-OG to effect oxidative demethylation of histones. Methylation is one of many […] modification that affect epigenetic transcription. […] It is proposed that the functions of JmjD2A binding to the histones, is to maintain marks after they are installed and to spread the modifications by […], establishing a self-propagating cycle for rapid methylation over a large area of chromatin. […] Thus, small molecule targeting of the JMJD2A-tudor domain interaction with its target methylhistone mark is expected to enable sophisticated experiments probing the fine regulatory pathways leading to selective demethylation of a given methyllysine locus based on the methylation state of adjacent histone marks. A quantitative high throughput AlphaScreen has been developed to identify small molecule inhibitors based on a protocol published by NCGC and SGC [4].
# Although AlphaScreen has significant advantages with its utility in a variety of epigenetic target assays, the primary screening data provided in this deposition should be used with caution due to the prevalence of screening artifacts. The top compound concentration tested was high (>100uM) in this assay, which increases number of actives and potential artifacts. An AlphaScreen counterscreen is highly recommended to be run against any putative actives to eliminate non-specific artifacts. Alternatively, one can use other AlphaScreen assays in PubChem to filter out promiscuous hits.
# [1] Lee, J. et al. Distinct binding modes specify the recognition of methylated histone H3K4 and H4K20 by JMJD2A-tudor. Nat Struct Mol Biol. 15(1); 109-11. 2008. PMID: 18084306
# [2] Yasgar, et al. Compound Management for Quantitative High-Throughput Screening. JALA. 2008 Apr;13(2):79-89. PMID: 18496600
# [3] Inglese, et al. Quantitative high-throughput screening: a titration-based approach that efficiently identifies biological activities in large chemical libraries. Proc Natl Acad Sci. 1;103(31):11473-8. 2006. PMID: 16864780
# [4] Quinn et al. A homogeneous method for investigation of methyl-dependent protein-protein interactions in epigenetics. Nucleic Acids Res., 38(2):e11. 2010. PMID: […]
# [5] Baell,Holloway. New substructure filters for removal of pan assay interference compounds (PAINS) from screening libraries and for their exclusion in bioassays. J Med Chem. 53(7):2719-40. 2010. PMID: 20131845
# NIH Molecular Libraries Probe Production Network [MLPCN]
# NIH Chemical Genomics Center [NCGC]
# Structural Genomics Consortium (SGC)
# To each well of a 1,536w plate, 2ul of JMJD2A-Tudor (final 100nM) and 1ul biotinylated histone peptide methylated at Lys4 [b-H3(1-18)K4me3] (final 50nM) were added in 1x PBS buffer, pH 7.4, containing 0.01% Tween-20, using a nanoliter dispenser. Formation of a protein-peptide complex proceeded at room temperature for 30 min. A Kalypsys pin-tool transferred 23nl of library compound solution in DMSO to each well. Following a 30 min incubation of the protein-peptide complex with compounds at room temperature, a mixture of 40 µg/mL each streptavidin-coated donor and nickel chelate acceptor AlphaScreen beads (final 10 µg/mL) was added in a 1ul dispense for a final volume of 4ul, followed by a brief centrifugation (1000 rpm, 1 min). Plates were incubated protected from the light for 20 min at room temperature. Microplates were then read on an EnVision multilabel plate reader using the 1,536 plate HTS AlphaScreen aperture (excitation time 80 ms, measurement time 240 ms).
# Potency means the concentration at half of the fitted maximal effect.
# Lysine-specific demethylase 4A (Homo sapiens), sequence (O75164 whole entry, looked up, the tested form may be a part): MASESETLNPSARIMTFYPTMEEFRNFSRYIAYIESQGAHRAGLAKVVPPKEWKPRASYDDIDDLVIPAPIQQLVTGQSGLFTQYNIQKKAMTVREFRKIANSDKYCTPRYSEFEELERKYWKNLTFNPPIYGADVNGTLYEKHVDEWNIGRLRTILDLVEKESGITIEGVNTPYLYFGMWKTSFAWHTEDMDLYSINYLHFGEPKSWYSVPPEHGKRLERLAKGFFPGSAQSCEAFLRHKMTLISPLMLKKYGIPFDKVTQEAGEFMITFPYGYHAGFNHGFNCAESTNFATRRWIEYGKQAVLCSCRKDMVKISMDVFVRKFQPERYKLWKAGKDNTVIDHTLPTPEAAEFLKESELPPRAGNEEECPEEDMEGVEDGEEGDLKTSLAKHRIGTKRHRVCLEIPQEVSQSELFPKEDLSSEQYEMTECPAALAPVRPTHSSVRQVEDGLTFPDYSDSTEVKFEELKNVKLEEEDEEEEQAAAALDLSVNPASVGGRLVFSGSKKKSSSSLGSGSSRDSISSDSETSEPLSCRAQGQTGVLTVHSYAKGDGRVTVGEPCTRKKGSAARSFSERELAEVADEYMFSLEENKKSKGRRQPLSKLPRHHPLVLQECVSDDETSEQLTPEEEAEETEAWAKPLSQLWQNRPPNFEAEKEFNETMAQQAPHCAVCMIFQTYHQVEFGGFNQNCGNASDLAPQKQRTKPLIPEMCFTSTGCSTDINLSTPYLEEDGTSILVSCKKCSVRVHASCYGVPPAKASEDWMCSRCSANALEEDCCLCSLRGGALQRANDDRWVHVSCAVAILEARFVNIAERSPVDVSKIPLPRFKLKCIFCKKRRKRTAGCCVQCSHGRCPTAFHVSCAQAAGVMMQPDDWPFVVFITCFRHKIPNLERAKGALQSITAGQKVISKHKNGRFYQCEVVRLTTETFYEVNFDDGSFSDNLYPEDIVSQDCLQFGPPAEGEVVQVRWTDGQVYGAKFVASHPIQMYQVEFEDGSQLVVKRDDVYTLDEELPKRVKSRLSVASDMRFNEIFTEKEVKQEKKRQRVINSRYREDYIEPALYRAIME
Structure (SMILES),Potency,"activity change, negative = inhibition"
Cc1ccc(Oc2cnn(-c3ccccc3)c(=O)c2Br)cc1,inactive,–
c1cc2c(cc1[C@H]1OC[C@H]3[C@@H]1CO[C@@H]3c1ccc3c(c1)OCO3)OCO2,inactive,–
COC(=O)C1=C(c2cc3ccccc3s2)C[C@@H]2CC[C@H]1N2C(=O)NCc1cccc2ccccc12,inactive,–
O=C(Cc1ccccc1)N1CCN(C2CCCCCC2)CC1,79.4 µM (active),–
COc1cccc(OC)c1C(=O)NC(=S)N1C[C@H]2C[C@H](C1)c1cccc(=O)n1C2,inactive,–
O=C(c1ccccc1[N+](=O)[O-])N1CCC2(CC1)OCCO2,inactive,–
CN(C)/C=C(\C=[N+](C)C)c1[nH]ncc1[N+](=O)[O-],inactive,–
c1ccc(CC2CCCCN2)cc1 (configuration not stated),inactive,–
CC12CCC3C(CCC4CC(=O)CCC43C)C1CC(=NO)C2=O (configuration not stated),inactive,–
CCOC(=O)C1(Cc2ccc(Cl)cc2)CCN(C(C)CCn2cccn2)CC1 (configuration not stated),inactive,–
NCCc1c[nH]c2ccc(O)cc12,inactive,–
O=C1NC(=O)C(Cc2ccccc2)C(=O)N1,inactive,–
CC1CC=CCC12C(=O)NC(=S)NC2=O (configuration not stated),inactive,–
Cc1ccccc1N1C(=O)NC(=O)/C(=C\c2cc(C)n(C)c2C)C1=O,inactive,–
O=C(Cc1ccccc1[N+](=O)[O-])N1CCN(Cc2ccc3c(c2)OCO3)CC1,inactive,–
O=C(Nc1ccc(Cl)cc1C(=O)c1ccccc1)c1cc(Cl)cc(Cl)c1,inactive,–
COc1ccccc1CN1CCN(C(=O)Cc2ccccc2)CC1,2.51 µM (active),–
CCN1CCN(Cc2cc(OC)c3c(c2)OCO3)CC1,inactive,–
CCN1CCN(C(=O)Cc2coc3cc(C)cc(C)c23)CC1,inactive,–
Cc1ccc(CN2CCCC(C(=O)c3ccc4c(c3)OCO4)C2)cc1C (configuration not stated),–,-17.6% [at 11.4 µM]
CC(=O)C1(O)CCC2C3CCC4=C(Cl)C(=O)CCC4(C)C3CCC21C (configuration not stated),inactive,–
O=c1c2ccccc2nc(-c2ccc(Cl)cc2Cl)n1-c1ccncc1,inactive,–
CC(CC(C#N)(c1ccccc1)c1ccccc1)N1CCCCC1 (configuration not stated),inactive,–
CCOCCc1c(O)[nH]c(=S)[nH]c1=O,79.4 µM (active),–
CCC1(C)CC(CCNCc2ccc(N(C)C)cc2)(c2ccc(F)cc2)CCO1 (configuration not stated),44.7 µM (active),–
C=CC12CN(C)[C@@H]3C4CO[C@H](C[C@H]41)[C@]1(C(=O)Nc4ccccc41)[C@@H]32 (some centres not stated),inactive,–

Structure (SMILES),Potency,"activity change, negative = inhibition"
CCCCC(=O)N/N=C/c1c(O)n(-c2ccccc2)c(=O)[nH]c1=O,79.4 µM (active),–
COc1ccccc1N=C1SCCCN1C,56.2 µM (active),–
CC(=O)OC1C2(CC3N4C(=O)C5(CO)SSC4(CC31O)C(=O)N5C)OC(C)C(C)(C)C2=O (configuration not stated),inactive,–
Cc1nnc(NC(=O)c2cccn(Cc3cccc(F)c3)c2=O)s1,inactive,–
CC1CCCCN1Cc1cccnc1 (configuration not stated),8.91 µM (active),–
CCC(=O)c1ccc(OCC(=O)N2CCN(CC(=O)Nc3ccc(C)cc3)CC2)cc1,inactive,–
CCC(C)n1c(O)c(/C=N/Nc2nc3c(c(=O)n(C)c(=O)n3C)n2C)c(=O)[nH]c1=S (configuration not stated),79.4 µM (active),–
COC(=O)[C@@H]1C(OC(=O)c2ccccc2)CC2CCC1N2C (some centres not stated),inactive,–
COC(=O)C1=C(c2ccc(Cl)c(C(F)(F)F)c2)C[C@@H]2CC[C@H]1N2C(=O)NC1CC1,inactive,–
COc1ccc(CN2C(=O)NC(=O)/C(=C\c3ccc(OC)c(OC)c3OC)C2=O)cc1,56.2 µM (active),–
COc1cc([C@@H]2c3cc4c(cc3[C@H](OC(C)=O)[C@H]3COC(=O)[C@H]23)OCO4)cc(OC)c1OC,inactive,–
c1cc2c(cc1C1OCC3C(c4ccc5c(c4)OCO5)OCC13)OCO2 (configuration not stated),inactive,–
COC(=O)C1=C(c2ccc(C(C)=O)cc2)C[C@@H]2CC[C@H]1N2C(=O)NCCNC(C)=O,inactive,–
CCOP(=O)(OCC)C(NC(=O)c1ccc(C)cc1)C(Cl)(Cl)Cl (configuration not stated),inactive,–
Nc1ccc([N+](=O)[O-])cc1,inactive,–
O=C(C1CCN(CC2CCCCC2)CC1)N1CCCC1,50.1 µM (active),–
c1ccc(C(CN2CCCCC2)c2ccccc2)cc1,inactive,–
O=C(Cn1c(=O)n(CC2CS2)c2ccccc21)N1CCCCC1 (configuration not stated),inactive,–
O=C(O)c1cc[c]([Sb](=[O])([OH])[OH])cc1[N+](=O)[O-],0.316 µM (active),–
CCc1nnc(NS(=O)(=O)c2ccc(N=Cc3c(O)n(-c4ccccc4)c(=O)[nH]c3=O)cc2)s1,inactive,–
C/C(CCc1c[nH]c2ccccc12)=N\O,inactive,–
Cc1cc(-c2n[nH]c(=S)n2-c2ccc(C)c(C)c2)no1,3.16 µM (active),–
CN(C)CC1Oc2ccccc2OC1(O)c1ccccc1 (configuration not stated),inactive,–
CC(C)c1ccc(-n2c(O)c(/C=N/N3CCOCC3)c(=O)[nH]c2=S)cc1,inactive,–
O=C1NC(=O)N(Cc2ccco2)C(=O)/C1=C\c1ccc(-c2ccc(F)cc2)o1,inactive,–
C=C(C)C1(CCCC)C(=O)NC(=S)NC1=O,inactive,–
